Columns and labels:
[1] = biological target: Tyrosine-protein kinase receptor UFO (Homo sapiens) (UniProt P30530); conditions: at 1 µM
[2] = biological target: Tyrosine-protein kinase Blk (Homo sapiens) (UniProt P51451); conditions: at 0.1 µM
[3] = biological target: Tyrosine-protein kinase Blk (Homo sapiens) (UniProt P51451); conditions: at 1 µM
[4] = biological target: T1, Cytoplasmic tyrosine-protein kinase BMX (Homo sapiens) (UniProt P51813); conditions: at 0.1 µM
T1 sequence (whole entry): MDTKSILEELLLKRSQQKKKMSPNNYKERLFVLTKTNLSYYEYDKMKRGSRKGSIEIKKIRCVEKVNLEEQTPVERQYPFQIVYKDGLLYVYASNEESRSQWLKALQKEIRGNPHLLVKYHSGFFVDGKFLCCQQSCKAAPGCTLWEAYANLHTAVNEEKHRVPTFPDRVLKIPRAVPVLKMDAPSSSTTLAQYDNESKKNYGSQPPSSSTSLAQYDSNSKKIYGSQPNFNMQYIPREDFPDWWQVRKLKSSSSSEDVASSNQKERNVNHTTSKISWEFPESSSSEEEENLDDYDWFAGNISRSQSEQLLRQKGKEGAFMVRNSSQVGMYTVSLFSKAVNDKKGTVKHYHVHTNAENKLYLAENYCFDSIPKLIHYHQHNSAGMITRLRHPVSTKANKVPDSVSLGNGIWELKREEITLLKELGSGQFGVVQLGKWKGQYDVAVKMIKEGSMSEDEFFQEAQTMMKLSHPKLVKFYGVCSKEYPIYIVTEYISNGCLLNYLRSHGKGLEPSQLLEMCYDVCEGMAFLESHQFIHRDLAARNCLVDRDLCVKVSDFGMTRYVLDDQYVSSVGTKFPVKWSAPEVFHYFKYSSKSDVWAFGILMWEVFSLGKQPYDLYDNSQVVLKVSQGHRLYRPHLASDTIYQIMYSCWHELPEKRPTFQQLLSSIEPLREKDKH

[5] = biological target: T1, Cytoplasmic tyrosine-protein kinase BMX (Homo sapiens); conditions: at 1 µM
[6] = biological target: Protein-tyrosine kinase 6 (Homo sapiens) (UniProt Q13882); conditions: at 0.1 µM
[7] = biological target: Protein-tyrosine kinase 6 (Homo sapiens) (UniProt Q13882); conditions: at 1 µM
[8] = biological target: Tyrosine-protein kinase BTK (Homo sapiens) (UniProt Q06187); conditions: at 0.1 µM
[9] = biological target: Tyrosine-protein kinase BTK (Homo sapiens) (UniProt Q06187); conditions: at 1 µM
[10] = biological target: Tyrosine-protein kinase CSK (Homo sapiens) (UniProt P41240); conditions: at 0.1 µM
[11] = biological target: Tyrosine-protein kinase CSK (Homo sapiens) (UniProt P41240); conditions: at 1 µM
[12] = biological target: T2, Discoidin domain-containing receptor 2 (Homo sapiens) (UniProt Q16832); conditions: at 0.1 µM
T2 sequence (whole entry): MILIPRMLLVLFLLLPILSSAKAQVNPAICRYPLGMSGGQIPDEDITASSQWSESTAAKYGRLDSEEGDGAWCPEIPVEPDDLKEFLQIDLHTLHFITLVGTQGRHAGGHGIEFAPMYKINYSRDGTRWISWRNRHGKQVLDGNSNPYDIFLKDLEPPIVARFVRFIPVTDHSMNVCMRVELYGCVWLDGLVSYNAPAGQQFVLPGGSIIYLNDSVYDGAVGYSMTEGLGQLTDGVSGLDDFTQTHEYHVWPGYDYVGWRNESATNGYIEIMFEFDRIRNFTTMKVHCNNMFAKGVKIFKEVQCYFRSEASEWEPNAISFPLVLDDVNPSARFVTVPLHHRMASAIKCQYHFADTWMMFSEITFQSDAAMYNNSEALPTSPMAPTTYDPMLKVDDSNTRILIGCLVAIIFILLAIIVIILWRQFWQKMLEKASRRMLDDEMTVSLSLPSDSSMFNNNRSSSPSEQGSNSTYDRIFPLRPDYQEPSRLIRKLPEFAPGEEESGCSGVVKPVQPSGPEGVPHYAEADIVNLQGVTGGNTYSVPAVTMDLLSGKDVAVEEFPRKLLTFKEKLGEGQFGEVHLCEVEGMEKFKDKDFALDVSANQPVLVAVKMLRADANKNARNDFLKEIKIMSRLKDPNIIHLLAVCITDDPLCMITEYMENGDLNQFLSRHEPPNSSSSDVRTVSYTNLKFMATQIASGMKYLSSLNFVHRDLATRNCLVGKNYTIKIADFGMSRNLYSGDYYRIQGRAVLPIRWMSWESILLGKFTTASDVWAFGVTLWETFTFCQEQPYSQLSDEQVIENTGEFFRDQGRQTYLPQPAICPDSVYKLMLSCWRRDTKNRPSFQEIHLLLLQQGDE

[13] = biological target: T2, Discoidin domain-containing receptor 2 (Homo sapiens); conditions: at 1 µM
[14] = biological target: Epidermal growth factor receptor (Homo sapiens) (UniProt P00533); conditions: at 0.1 µM
[15] = biological target: Epidermal growth factor receptor (Homo sapiens) (UniProt P00533); conditions: at 1 µM
[16] = system: Epidermal growth factor receptor (Homo sapiens), P00533 [L858R]; conditions: at 0.1 µM
[17] = system: Epidermal growth factor receptor (Homo sapiens), P00533 [L858R]; conditions: at 1 µM
[18] = system: Epidermal growth factor receptor (Homo sapiens), P00533 [L861Q]; conditions: at 0.1 µM
[19] = system: Epidermal growth factor receptor (Homo sapiens), P00533 [L861Q]; conditions: at 1 µM
[20] = system: Epidermal growth factor receptor (Homo sapiens), P00533 [T790M]; conditions: at 0.1 µM
Chain of Epidermal growth factor receptor (Homo sapiens), P00533 [T790M] (P00533 whole entry T790M): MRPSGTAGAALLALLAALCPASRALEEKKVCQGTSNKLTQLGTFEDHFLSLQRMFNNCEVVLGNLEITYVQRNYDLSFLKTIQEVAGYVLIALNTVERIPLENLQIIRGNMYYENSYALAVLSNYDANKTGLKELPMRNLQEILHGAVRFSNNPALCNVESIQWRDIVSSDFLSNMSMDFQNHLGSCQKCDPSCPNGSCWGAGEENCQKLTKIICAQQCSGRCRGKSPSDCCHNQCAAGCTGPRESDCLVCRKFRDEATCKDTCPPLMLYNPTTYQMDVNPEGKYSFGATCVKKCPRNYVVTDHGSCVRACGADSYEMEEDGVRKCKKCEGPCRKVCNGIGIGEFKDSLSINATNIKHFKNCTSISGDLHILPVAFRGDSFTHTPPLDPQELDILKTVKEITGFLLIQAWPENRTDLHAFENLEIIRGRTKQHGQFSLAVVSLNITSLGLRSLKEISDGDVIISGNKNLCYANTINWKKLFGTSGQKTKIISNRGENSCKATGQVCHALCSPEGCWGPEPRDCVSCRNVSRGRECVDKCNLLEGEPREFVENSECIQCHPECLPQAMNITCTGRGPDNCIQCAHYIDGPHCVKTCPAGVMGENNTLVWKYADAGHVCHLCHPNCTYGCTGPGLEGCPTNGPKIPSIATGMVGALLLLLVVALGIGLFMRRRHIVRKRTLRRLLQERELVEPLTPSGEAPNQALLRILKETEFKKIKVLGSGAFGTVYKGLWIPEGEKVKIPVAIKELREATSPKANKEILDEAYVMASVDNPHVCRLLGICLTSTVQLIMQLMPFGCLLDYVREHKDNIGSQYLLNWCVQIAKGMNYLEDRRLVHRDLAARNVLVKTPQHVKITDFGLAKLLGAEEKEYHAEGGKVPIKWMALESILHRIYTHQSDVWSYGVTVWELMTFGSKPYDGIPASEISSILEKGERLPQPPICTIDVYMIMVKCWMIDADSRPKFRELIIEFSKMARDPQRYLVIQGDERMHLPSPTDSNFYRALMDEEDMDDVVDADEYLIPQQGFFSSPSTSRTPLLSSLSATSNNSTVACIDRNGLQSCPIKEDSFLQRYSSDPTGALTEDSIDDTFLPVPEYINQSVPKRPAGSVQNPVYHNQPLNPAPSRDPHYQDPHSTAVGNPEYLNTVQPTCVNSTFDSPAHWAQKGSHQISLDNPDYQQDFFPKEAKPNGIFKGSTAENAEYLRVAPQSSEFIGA

Chain of Epidermal growth factor receptor (Homo sapiens), P00533 [L858R] (P00533 whole entry L858R): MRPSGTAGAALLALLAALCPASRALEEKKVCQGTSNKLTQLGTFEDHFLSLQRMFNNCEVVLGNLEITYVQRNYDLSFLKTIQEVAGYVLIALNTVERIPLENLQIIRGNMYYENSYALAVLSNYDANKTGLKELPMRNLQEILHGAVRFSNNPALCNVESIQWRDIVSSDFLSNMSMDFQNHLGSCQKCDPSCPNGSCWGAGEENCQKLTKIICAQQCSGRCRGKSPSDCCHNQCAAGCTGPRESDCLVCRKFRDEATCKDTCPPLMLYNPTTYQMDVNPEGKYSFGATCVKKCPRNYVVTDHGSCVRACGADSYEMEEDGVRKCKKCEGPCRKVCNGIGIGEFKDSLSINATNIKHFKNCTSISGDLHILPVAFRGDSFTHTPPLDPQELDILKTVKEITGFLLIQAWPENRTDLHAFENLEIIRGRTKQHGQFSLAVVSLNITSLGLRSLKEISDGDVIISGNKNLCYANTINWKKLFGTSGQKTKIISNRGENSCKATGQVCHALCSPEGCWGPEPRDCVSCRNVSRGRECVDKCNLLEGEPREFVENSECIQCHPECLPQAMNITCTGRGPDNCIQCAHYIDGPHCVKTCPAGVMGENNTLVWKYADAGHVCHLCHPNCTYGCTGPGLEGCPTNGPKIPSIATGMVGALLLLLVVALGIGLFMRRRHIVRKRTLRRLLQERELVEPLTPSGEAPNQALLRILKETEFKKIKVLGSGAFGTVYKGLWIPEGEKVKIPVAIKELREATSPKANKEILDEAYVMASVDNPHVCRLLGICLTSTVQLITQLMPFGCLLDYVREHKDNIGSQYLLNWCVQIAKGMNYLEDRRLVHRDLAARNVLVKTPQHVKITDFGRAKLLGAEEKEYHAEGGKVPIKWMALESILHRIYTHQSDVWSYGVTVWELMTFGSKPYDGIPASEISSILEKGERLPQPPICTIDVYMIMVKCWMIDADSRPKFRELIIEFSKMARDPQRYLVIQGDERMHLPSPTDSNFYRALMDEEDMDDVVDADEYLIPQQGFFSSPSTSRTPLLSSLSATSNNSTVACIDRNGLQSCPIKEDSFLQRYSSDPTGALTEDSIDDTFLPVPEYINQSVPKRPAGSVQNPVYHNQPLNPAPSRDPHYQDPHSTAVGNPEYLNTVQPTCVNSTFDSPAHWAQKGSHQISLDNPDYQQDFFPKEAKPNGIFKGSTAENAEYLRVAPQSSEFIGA
Chain of Epidermal growth factor receptor (Homo sapiens), P00533 [L861Q] (P00533 whole entry L861Q): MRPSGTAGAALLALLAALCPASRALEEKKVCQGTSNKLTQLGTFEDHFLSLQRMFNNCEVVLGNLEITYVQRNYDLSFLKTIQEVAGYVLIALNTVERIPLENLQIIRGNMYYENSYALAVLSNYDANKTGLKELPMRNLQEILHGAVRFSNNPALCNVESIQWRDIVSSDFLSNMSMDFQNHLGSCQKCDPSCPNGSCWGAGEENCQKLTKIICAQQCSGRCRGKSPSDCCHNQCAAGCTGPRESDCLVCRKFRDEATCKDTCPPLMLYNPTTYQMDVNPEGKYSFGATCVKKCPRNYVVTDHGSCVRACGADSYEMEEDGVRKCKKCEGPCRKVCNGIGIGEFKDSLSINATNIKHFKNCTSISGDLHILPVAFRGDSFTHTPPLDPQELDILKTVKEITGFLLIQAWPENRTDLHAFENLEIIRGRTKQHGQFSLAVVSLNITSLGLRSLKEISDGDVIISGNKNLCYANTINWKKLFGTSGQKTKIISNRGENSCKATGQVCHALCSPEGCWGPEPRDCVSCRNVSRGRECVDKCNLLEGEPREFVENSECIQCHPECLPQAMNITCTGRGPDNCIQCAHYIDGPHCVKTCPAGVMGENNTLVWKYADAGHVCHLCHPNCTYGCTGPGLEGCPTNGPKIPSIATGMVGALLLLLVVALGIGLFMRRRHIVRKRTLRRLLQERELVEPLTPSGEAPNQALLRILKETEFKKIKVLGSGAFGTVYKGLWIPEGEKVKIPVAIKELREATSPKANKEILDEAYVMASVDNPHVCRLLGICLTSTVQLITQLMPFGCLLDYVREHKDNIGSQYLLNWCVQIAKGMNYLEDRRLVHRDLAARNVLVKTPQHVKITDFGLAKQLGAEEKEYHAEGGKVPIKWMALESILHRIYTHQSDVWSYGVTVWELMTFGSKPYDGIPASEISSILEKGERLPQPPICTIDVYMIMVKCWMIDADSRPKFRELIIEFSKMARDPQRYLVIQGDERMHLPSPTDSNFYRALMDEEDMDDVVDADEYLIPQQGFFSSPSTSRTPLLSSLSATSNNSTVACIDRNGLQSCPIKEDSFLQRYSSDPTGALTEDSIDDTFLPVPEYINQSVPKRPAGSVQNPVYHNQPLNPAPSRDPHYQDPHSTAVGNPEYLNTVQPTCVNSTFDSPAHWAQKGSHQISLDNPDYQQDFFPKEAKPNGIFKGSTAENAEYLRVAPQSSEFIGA
Chain of Tyrosine-protein kinase CSK (Homo sapiens) (P41240 2-450 limits assumed): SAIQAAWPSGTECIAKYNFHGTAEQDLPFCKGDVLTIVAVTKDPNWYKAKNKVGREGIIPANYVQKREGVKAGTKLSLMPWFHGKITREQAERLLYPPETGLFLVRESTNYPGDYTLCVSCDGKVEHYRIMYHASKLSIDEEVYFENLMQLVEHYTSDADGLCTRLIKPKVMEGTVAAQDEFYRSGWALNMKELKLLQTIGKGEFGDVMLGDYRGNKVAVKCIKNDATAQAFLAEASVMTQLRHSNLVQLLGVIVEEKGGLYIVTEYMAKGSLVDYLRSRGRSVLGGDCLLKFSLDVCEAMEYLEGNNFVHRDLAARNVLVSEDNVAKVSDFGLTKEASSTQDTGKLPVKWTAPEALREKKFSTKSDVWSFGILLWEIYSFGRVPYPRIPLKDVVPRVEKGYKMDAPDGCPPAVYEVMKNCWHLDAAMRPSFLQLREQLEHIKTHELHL
Chain of Tyrosine-protein kinase Blk (Homo sapiens) (P51451 2-505 limits assumed): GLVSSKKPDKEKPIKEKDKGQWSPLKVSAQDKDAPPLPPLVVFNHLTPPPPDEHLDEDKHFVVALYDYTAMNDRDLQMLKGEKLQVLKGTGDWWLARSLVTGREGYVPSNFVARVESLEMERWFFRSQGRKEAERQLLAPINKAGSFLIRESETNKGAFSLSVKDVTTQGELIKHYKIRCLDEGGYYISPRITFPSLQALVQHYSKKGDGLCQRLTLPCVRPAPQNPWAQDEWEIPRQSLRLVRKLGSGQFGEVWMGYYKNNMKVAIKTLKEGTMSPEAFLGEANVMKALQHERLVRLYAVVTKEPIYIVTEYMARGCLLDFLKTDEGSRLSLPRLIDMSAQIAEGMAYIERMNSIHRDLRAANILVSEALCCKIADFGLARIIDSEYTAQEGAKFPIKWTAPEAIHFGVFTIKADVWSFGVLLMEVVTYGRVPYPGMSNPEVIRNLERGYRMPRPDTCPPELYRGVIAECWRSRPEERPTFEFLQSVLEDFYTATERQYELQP
Chain of Protein-tyrosine kinase 6 (Homo sapiens) (Q13882 whole entry, looked up): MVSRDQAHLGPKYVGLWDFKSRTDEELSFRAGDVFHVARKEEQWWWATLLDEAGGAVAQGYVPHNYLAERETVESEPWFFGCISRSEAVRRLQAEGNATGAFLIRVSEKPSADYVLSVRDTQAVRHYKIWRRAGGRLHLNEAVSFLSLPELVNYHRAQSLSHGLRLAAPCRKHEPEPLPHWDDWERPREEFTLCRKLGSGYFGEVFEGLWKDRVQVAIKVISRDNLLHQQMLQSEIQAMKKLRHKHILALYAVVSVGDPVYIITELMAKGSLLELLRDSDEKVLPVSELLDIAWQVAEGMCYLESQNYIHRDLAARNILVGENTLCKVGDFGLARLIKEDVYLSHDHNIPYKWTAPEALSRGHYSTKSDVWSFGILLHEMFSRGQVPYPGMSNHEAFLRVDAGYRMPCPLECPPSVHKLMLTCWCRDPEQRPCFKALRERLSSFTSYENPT

| Structure (SMILES) | inhibition [1] | inhibition [2] | inhibition [3] | inhibition [4] | inhibition [5] | inhibition [6] | inhibition [7] | inhibition [8] | inhibition [9] | inhibition [10] | inhibition [11] | inhibition [12] | inhibition [13] | inhibition [14] | inhibition [15] | inhibition [16] | inhibition [17] | inhibition [18] | inhibition [19] | inhibition [20] |
| --- | --- | --- | --- | --- | --- | --- | --- | --- | --- | --- | --- | --- | --- | --- | --- | --- | --- | --- | --- | --- |
| CC1=C(C(=O)Nc2ccc3[nH]ncc3c2)C(c2ccc(F)cc2)N=C(c2ccc(C(F)(F)F)nc2)N1 (stereo not given) | -0.71% | 2.98% | 3.72% | -0.04% | 3.01% | 2.13% | 3.49% | 0.06% | 0.16% | 1.42% | 6.65% | 1.54% | 6.22% | 3.43% | 7.73% | 4.85% | 6.69% | 2.32% | 2.72% | 0.14% |
| COc1ccccc1-c1cc(/C=C2\C(=O)Nc3ncc(Br)cc32)cc(Br)c1O | -1.51% | 2.49% | 10.7% | 0.75% | 6.48% | 5.88% | 3.92% | 1.5% | 2.07% | 3.21% | 3.65% | 2.75% | 10.6% | -0.76% | 2.08% | -0.74% | 0.61% | 2.99% | 4.29% | 1.88% |
| CNC(=O)c1sc(-n2cnc3cc(OC)c(OC)cc32)cc1OCc1ccccc1C(F)(F)F | -2.36% | 3.39% | 7.51% | 4.57% | 2.17% | 0.08% | 2.98% | 0.62% | 3.2% | 3.42% | 7.18% | 2.3% | 2.7% | -0.83% | 2.09% | 0.74% | -0.13% | 1.16% | 1.23% | 0.64% |
| CN1CCC(n2cnc(-c3ccc(F)cc3)c2-c2ccnc(NCCO)n2)CC1 | -5.39% | 3.74% | 2.11% | -6.22% | 4.95% | 3.29% | 6.89% | 0.96% | 0.09% | 7.33% | 8.66% | 2.1% | 3.08% | 0.6% | 6.58% | 0.99% | 11% | 4.45% | 5.89% | 3.52% |
| CCOc1ccc2c(-c3ccnc(Nc4cc(OC)cc(C(F)(F)F)c4)n3)cnn2n1 | -1.43% | 0.5% | 4.83% | -3.75% | 2.82% | 1.51% | 2.17% | -0.58% | -0.1% | -0.12% | 0.11% | -0.19% | 1.4% | 2.81% | 5.28% | 2.28% | 3.23% | 1.52% | 2.39% | 0.36% |

From ChEMBL document CHEMBL1961873, “Compounds: GSK PKIS; Assays: Nanosyn kinase panel” (2012)
